# Experimental data from PubChem BioAssay (NCATS).
# Records with an inconclusive call do not appear. Where a call stands in place of a potency, no number is given. The source made the active and inactive calls. Unless noted, the call rests on the fitted dose curve; in most records, active means well fitted curve in the direction sought with a large enough effect; inconclusive means small, poorly fitted or top-dose-only effect, or another doubt; inactive means no such curve, though single readings can be large; an effect the other way counts as inactive or inconclusive.
# Assays:
# [1] = Validation of Assay for Modulators of Lamin A Splicing (AID 1459; active means well fitted curve in the direction sought with a large enough effect in the signal ratio; the % refers to the signal ratio;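 further: cells exposed to compound for two days before reading; ratio rise marks activators and ratio drop marks inhibitors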)
# Method in brief: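 Readout: ratio of GFP (500-530 nm) to RFP (575-640 nm) total object intensity by 488 nm laser-scanning cytometry after 48 hrs. Cells were HeLa S3 clones carrying lamin A-EGFP minigene plus DsRed2 viability reporter; vehicle 0.5% DMSO final.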
# [2] = qHTS Assay for Lipid Storage Modulators (AID 1519; calls by dose curve); conditions: Drosophila S3 cells, BODIPY lipid droplet/cell ratio, laser cytometry, cells loaded with oleic acid; for activity change, negative = inhibition: at 57.5 µM (top of the series)
# Method in brief: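 Cells seeded at 5,000 per well were treated with compounds over a concentration series and loaded with oleic acid (400 uM, as added). Lipid droplet fluorescence (488 nm excitation, 500-530 nm channel) was read by laser-scanning cytometry and normalized to 20 uM Triacsin C.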
# [3] = biological target: DNA repair nuclease/redox regulator APEX1 (Homo sapiens) (UniProt P27695); assay: qHTS Validation Assay for Inhibitors of the Human Apurinic/apyrimidinic Endonuclease 1 (APE1) (AID 1705;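 further: TAMRA fluorescence gain over two minutes as APE1 cuts a quenched THF abasic duplex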)
# Method in brief: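 Read-out: TAMRA fluorescence (525 nm ex, 598 nm em) from cleavage of a quenched THF abasic-site duplex, 50 nM final; activity taken as intensity change between third and first of three reads 60 s apart.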
# [4] = Counterscreen for APE1 Inhibitors: Fluorescent Dye Displacement Validation Assay (AID 1707)
# Method in brief: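 Signal: ThO fluorescence (ex 480 nm/em 540 nm) on binding 50 nM dsDNA; displacement by test compound reduces it. Conditions: 250 nM dye, 50 mM Tris-HCl pH7.5, 2 mM MgCl2, 50mM NaCl, 0.01% Tween-20.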
# [5] = qHTS for differential inhibitors of proliferation of Plasmodium falciparum line 7G8 (AID 1815);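 further: parasite growth measured after three days of incubation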
# [6] = qHTS for differential inhibitors of proliferation of Plasmodium falciparum line GB4 (AID 1816); conditions: Potency: Plasmodium falciparum GB4 proliferation inhibition;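 further: parasite growth measured after 72 h incubation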
# [7] = qHTS for differential inhibitors of proliferation of Plasmodium falciparum line 3D7 (AID 1876);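 further: parasite growth measured after three days of culture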
# [8] = qHTS for differential inhibitors of proliferation of Plasmodium falciparum line D10 (AID 1877);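 further: parasites grown with compound for 72 h before DNA staining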
# [9] = qHTS for differential inhibitors of proliferation of Plasmodium falciparum line Dd2 (AID 1882); conditions: Potency: Plasmodium falciparum Dd2 proliferation inhibition; further: nearly all actives have a fitted effect of over 65% in size
# Method in brief: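 SYBR Green DNA fluorescence (ex 485, em 535 nm) after overnight lysis quantifies parasite growth; compound exposure lasted 72 h at 37 C on infected red cells at 2.5% hematocrit, 0.3% parasitemia (final). Artemisinin 0.29 uM and vehicle wells define normalization.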
# [10] = qHTS for differential inhibitors of proliferation of Plasmodium falciparum line W2 (AID 1883); conditions: Potency: Plasmodium falciparum W2 proliferation inhibition;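 further: parasites grown with compound for 72 h before lysis and staining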
# [11] = qHTS for differential inhibitors of proliferation of Plasmodium falciparum line HB3 (AID 1886); conditions: Potency: Plasmodium falciparum HB3 proliferation inhibition;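 further: parasites grown with compound for 72 h before SYBR Green readout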
# [12] = biological target: Ferritin light chain (Equus caballus) (UniProt P02791); assay: qHTS Validation Assay for Identification of Novel General Anesthetics (AID 2323)
# Method in brief: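 10 uM horse-spleen apoferritin + 1-AMA (50% saturated, PBS); cpd pin-transferred, 10 min RT. Ex 380/Em 535 nm endpoint. Activity normalized between free 1-AMA and 1-AMA/apoferritin; 4-parameter Hill fit of concentration-response.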
# [13] = biological target: Endonuclease 4 (Escherichia coli (strain K12)) (UniProt P0A6C1); assay: Counterscreen for APE1 Inhibitors: qHTS Validation Assay for Inhibitors of Endonuclease IV (AID 1708)
# Method in brief: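 Incision of a double-stranded 50 nM TAMRA/BHQ-2 abasic substrate was followed kinetically (525/598 nm, reads every 60 s) after 15 min enzyme–compound preincubation with 2 nM EndoIV in pH 7.5 Tris buffer with MgCl2, DTT and Tween-20; concentration-response format.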
# [14] = qHTS Assay for Modulators of Human Peripheral Myelin Protein 22 (PMP22) Expression/Activity (AID 1967; active means well fitted curve in the direction sought with a large enough effect in the signal ratio; the % refers to the signal ratio)
# Method in brief: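 Mouse MSC80 Schwann line, Pmp22 promoter–CBG68 reporter, EF-alpha–CBR internal control. 24h compound exposure, 37 °C/5% CO2, DMEM + 10% FBS. Readout: corrected green/red luminescence ratio, normalized to untreated cells; concentration-response curves fitted and classified.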
# [15] = biological target: Alpha-galactosidase A (Homo sapiens) (UniProt P06280); assay: Counterscreen for Glucocerebrosidase Inhibitors: qHTS Assay for Human alpha-Galactosidase at pH 4.5 (AID 992)
# Method in brief: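 Citrate buffer pH 4.5, Tween-20 0.005%. Enzyme 2 nM, substrate 80 uM, 20 min RT. Stop pH 10. Fluorescence Ex 365/Em 440. AC50 by Hill fit.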
# [16] = biological target: alpha-glucosidase (Oryza sativa, rice) (UniProt Q653V4); assay: Counterscreen for Glucocerebrosidase Inhibitors: qHTS Assay for Rice alpha-Glucosidase at pH 5.0 (AID 997)
# Method in brief: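 Endpoint fluorogenic assay at pH 5.0: compounds (0.7 nM to 77 uM) titrated against 4 nM rice enzyme and 400 uM 4-MU-alpha-glucoside for 20 min at room temperature; NaOH/glycine stop, read ex 365/em 440 nm, Hill-fitted AC50.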
# [17] = biological target: Alpha-galactosidase (Coffea arabica) (UniProt Q42656); assay: Counterscreen for Glucocerebrosidase Inhibitors: qHTS Assay for Coffee Bean alpha-Galactosidase at pH 5.9 (AID 998)
# Method in brief: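 Fluorogenic 4-MU substrate hydrolysis, 80 uM substrate and 2 nM coffee bean alpha-galactosidase, pH 5.9 citrate buffer, 20 min at room temperature, then NaOH/glycine stop. Titration 0.7 nM–77 uM, normalized to no-enzyme and enzyme controls, AC50 via Hill equation.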
# [18] = Cell Viability - LYMP1-002 - Assay at 24 hr (AID 993)
# Method in brief: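 Acute toxicity is measured as concentration-dependent loss of cellular ATP in a human lymphoblastoid line (Coriell LYMP1-002) after 24 h treatment in complete medium. ATP is quantified by luciferase luminescence and AC50 derived by Hill modelling.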
# [19] = Cell Viability - LYMP1-002 - Assay at 40 hr (AID 994); further: nearly all actives have a fitted effect of over 60% in size
# Method in brief: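 Cells are plated at 2500 per well and rested 5 hr at 37 C. Compounds are added and incubated 40 hr at 37 C. CellTiter-Glo reagent is added for 30 min at room temperature before luminescence is read.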
# [20] = qHTS Assay for Identification of Small Molecule Inducers of Hypoxia Response (AID 2120; active means well fitted curve in the direction sought with a large enough effect in the signal ratio, with a control signal flat, not every such curve was filed as active; the % refers to the signal ratio)
# Method in brief: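 Cell-based qHTS for reporter induction: hypoxia response element controlled beta-lactamase in ME-180 cells. Compounds incubated 17 h at 37 degrees C; activity from blue/green (460/530 nm) ratio, inducers ranked by AC50.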
# [21] = measured here: cell count channel max response
# [22] = measured here: lipid channel max response
# Sequence of Ferritin light chain (Equus caballus) (P02791 2-175 limits assumed): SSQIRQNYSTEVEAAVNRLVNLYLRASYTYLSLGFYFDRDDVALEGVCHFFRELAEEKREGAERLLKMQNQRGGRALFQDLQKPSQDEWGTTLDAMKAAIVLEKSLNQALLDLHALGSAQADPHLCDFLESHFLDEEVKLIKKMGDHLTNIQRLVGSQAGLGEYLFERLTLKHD
# Sequence of DNA repair nuclease/redox regulator APEX1 (Homo sapiens) (P27695 whole entry, looked up): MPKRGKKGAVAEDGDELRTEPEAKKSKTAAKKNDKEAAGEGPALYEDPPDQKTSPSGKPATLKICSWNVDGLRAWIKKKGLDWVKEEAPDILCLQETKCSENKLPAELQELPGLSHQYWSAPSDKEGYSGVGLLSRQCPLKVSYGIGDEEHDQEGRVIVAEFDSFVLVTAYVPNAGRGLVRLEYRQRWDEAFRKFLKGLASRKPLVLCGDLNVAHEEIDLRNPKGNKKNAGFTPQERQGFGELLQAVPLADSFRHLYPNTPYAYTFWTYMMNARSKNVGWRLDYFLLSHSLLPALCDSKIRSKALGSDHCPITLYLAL
# Sequence of Alpha-galactosidase (Coffea arabica) (Q42656 whole entry, looked up): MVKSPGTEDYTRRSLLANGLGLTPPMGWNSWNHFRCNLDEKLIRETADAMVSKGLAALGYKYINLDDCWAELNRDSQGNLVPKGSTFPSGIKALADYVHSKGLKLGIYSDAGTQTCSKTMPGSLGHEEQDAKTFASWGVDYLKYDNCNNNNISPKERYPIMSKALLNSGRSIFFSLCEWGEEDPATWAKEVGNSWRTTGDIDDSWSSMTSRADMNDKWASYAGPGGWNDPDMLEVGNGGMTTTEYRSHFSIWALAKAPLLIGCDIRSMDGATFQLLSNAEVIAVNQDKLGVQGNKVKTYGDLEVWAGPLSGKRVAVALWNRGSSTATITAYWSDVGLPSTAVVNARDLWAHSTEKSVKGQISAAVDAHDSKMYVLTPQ
# Sequence of Alpha-galactosidase A (Homo sapiens) (P06280 whole entry, looked up): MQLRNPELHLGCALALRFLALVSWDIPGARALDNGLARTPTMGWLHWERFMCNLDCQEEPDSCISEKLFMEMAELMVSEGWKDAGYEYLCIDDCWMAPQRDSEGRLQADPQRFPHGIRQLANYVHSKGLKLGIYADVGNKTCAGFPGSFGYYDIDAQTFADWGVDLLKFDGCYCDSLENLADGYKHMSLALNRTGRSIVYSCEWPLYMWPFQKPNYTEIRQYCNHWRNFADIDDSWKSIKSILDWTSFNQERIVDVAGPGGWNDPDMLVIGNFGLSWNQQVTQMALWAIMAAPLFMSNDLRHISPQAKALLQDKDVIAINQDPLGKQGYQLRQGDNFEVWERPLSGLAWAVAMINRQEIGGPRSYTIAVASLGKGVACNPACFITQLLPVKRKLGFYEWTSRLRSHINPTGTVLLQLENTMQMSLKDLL
compound,measurement,setting,value
CS(=N)(=O)CC[C@H](N)C(=O)O (stereo partly specified),outcome,[1],inactive
same,"activity change, negative = inhibition",[2],-1.65% (inactive)
same,max response,[2]; [21],43.8%
same,max response,[2]; [22],40.4%
same,Potency,[3],inactive
same,Potency,[4],inactive
same,Potency,[5],inactive
same,Potency,[6],inactive
same,Potency,[7],inactive
same,Potency,[8],inactive
same,Potency,[9],inactive
same,Potency,[10],inactive
same,Potency,[11],inactive
same,outcome,[12],inactive
O=C(O)[C@@H]1CCN1,outcome,[1],inactive
same,"activity change, negative = inhibition",[2],1.64% (inactive)
same,max response,[2]; [21],-13.5%
same,max response,[2]; [22],-13.6%
same,Potency,[3],inactive
same,Potency,[4],inactive
same,Potency,[13],inactive
same,Potency,[5],inactive
same,Potency,[6],inactive
same,Potency,[7],inactive
same,Potency,[8],inactive
same,Potency,[9],inactive
same,Potency,[10],inactive
same,Potency,[11],inactive
same,outcome,[14],inactive
same,outcome,[12],inactive
Clc1cnc(Oc2ccc(Oc3ncc(Cl)cc3Cl)cc2)c(Cl)c1,outcome,[15],inactive
same,outcome,[16],inactive
same,outcome,[17],inactive
same,outcome,[1],inactive
same,Potency,[4],inactive
same,Potency,[13],inactive
same,Potency,[6],inactive
same,Potency,[7],inactive
same,Potency,[8],inactive
same,Potency,[9],inactive
same,Potency,[11],inactive
same,outcome,[14],inactive
same,outcome,[12],inactive
O=S(=O)(c1ccc(Cl)cc1)c1ccc(Cl)cc1,Potency,[18],inactive
same,Potency,[19],inactive
same,outcome,[20],inactive
